PubChem BioAssay (NCI)
The panel holds about 83,000 compounds, 20% with a hit somewhere; the sample as a whole holds those more often.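 In brief: 96-well plates, 48 h treatment, single concentration, percent growth endpoint.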 Unmarked numbers belong to inactive results. Activity calls are given as the source filed them. Rule for the calls: active = growth percent below 10; inactive = the rest.

Experiments:
Test in all cases: NCI-60 one-dose screen, 48 h (100 = growth as untreated, 0 = no growth, -100 = all killed)
Settings in all cases: 10 µM unless noted
HT29 colon = tested on: HT29 colon
SNB-75 CNS = tested on: SNB-75 CNS
SNB-19 CNS = tested on: SNB-19 CNS
U251 CNS = tested on: U251 CNS
PC-3 prostate = tested on: PC-3 prostate
SK-MEL-5 melanoma = tested on: SK-MEL-5 melanoma
UACC-62 melanoma = tested on: UACC-62 melanoma
LOX IMVI melanoma = tested on: LOX IMVI melanoma
SK-MEL-28 melanoma = tested on: SK-MEL-28 melanoma
SK-MEL-2 melanoma = tested on: SK-MEL-2 melanoma
EKVX NSCLC = tested on: EKVX NSCLC
SN12C renal = tested on: SN12C renal
UO-31 renal = tested on: UO-31 renal
TK-10 renal = tested on: TK-10 renal
ACHN renal = tested on: ACHN renal
CAKI-1 renal = tested on: CAKI-1 renal
A498 renal = tested on: A498 renal
CCRF-CEM leukemia = tested on: CCRF-CEM leukemia
MOLT-4 leukemia = tested on: MOLT-4 leukemia

| Compound | growth (HT29 colon) | growth (SNB-75 CNS) | growth (SNB-19 CNS) | growth (U251 CNS) | growth (PC-3 prostate) | growth (SK-MEL-5 melanoma) | growth (UACC-62 melanoma) | growth (LOX IMVI melanoma) | growth (SK-MEL-28 melanoma) | growth (SK-MEL-2 melanoma) | growth (EKVX NSCLC) | growth (SN12C renal) | growth (UO-31 renal) | growth (TK-10 renal) | growth (ACHN renal) | growth (CAKI-1 renal) | growth (A498 renal) | growth (CCRF-CEM leukemia) | growth (MOLT-4 leukemia) |
| --- | --- | --- | --- | --- | --- | --- | --- | --- | --- | --- | --- | --- | --- | --- | --- | --- | --- | --- | --- |
| CS(=O)(=O)Nc1cncc(-c2ccc3ncnc(NCc4ccccc4)c3c2)c1 | 65.1% | 5.11% (active) | 39% | 22.1% | 42.1% | -82.9% (active) | 29.2% | 35.9% | 40.3% | -8.92% (active) | 55.2% | 34.8% | 52.7% | 63% | 77.5% | 60.7% | 63.8% | 17% | -26% (active) |
| COc1ccc(S(=O)(=O)Nc2ccc(-c3ccc4c(c3)NC(=O)/C4=C\c3ccc[nH]3)cc2)cc1OC | 8.82% (active) | 13.9% | 3.61% (active) | -58.5% (active) | 44.5% | 20.3% | -45.9% (active) | -30.1% (active) | -90.6% (active) | 46.6% | -27.8% (active) | -0.885% (active) | 54.7% | 11.7% | -31.4% (active) | -11% (active) | 121% | 58.6% | 49% |
| N#Cc1c(-c2ccc(F)cc2)nc(SCc2ccccc2)nc1N1CCNCC1 | -70.7% (active) | -93% (active) | -81.4% (active) | -95.8% (active) | -51.6% (active) | -100% (active) | -97.3% (active) | -93.6% (active) | -96.3% (active) | -82.9% (active) | -98.3% (active) | -93.5% (active) | -82.7% (active) | -88.3% (active) | -99% (active) | -95.3% (active) | -13.8% (active) | -3.47% (active) | -0.64% (active) |
| Cc1ccc(/C=C/C(=O)c2ccc(S(=O)(=O)NCCNc3nc(N(C)C)nc(N4CCOCC4)n3)cc2)cc1 | 37.3% | 59.5% | 79.1% | 42.7% | 57.4% | 89% | 72.6% | 42.1% | 90.7% | 94.1% | 82.6% | 86.4% | 73.2% | 112% | 101% | 64.6% | 96% | 52.1% | 13.5% |
| ClC(Cn1ncc2c(Nc3cccc(Br)c3)nc(SCCN3CCOCC3)nc21)c1ccc(Br)cc1 (stereo not drawn) | -43% (active) | 59.8% | 22.5% | -4.38% (active) | 21.3% | -89.9% (active) | -44.3% (active) | -89.4% (active) | -46.4% (active) | -11.9% (active) | 16.5% | 26.2% | -65.7% (active) | 40.9% | 7.98% (active) |  | 31.7% | -6.03% (active) | -34.3% (active) |
| Fc1cccc(CNc2nc(SCCN3CCOCC3)nc3c2cnn3CC(Cl)c2ccc(Br)cc2)c1 (stereo not drawn) | -49.9% (active) | 42.3% | 42.2% | 25.2% | 25.8% | 3.78% (active) | 28.2% | 5.6% (active) | 46.8% | 13.5% | 41.1% | 36.5% | -3.52% (active) | 46.7% | 17.3% | 26.7% | 57.2% | 6.67% (active) | -23.8% (active) |
| CCCCCCCCc1cccc(CC(=O)Nc2ccc(C)cc2C(=O)O)c1 | 35.9% [25 µM] | 74.1% [25 µM] | 50.9% [25 µM] | 38.2% [25 µM] | 46.8% [25 µM] | 36.5% [25 µM] | 49.4% [25 µM] | 3.4% [25 µM] (active) | 65.5% [25 µM] | 86.3% [25 µM] | 66.5% [25 µM] | 51% [25 µM] | 53.8% [25 µM] | 63.1% [25 µM] | 46.7% [25 µM] | 36.1% [25 µM] | 123% [25 µM] | 26.7% [25 µM] |  |
| COc1cc(NC(=O)C(C)C)ccc1C(=O)NC(=S)Nc1ccc(S(N)(=O)=O)cc1 | 101% | 95.5% | 80.8% | 72% | 115% | 114% | 96.2% | 102% | 114% | 97.4% | 102% | 100% | 89.7% | 94.6% | 103% | 96.7% | 150% | 97.5% | 118% |
| Oc1ccc(Cl)c(Nc2nc(SCCN3CCOCC3)nc3c2cnn3CC(Cl)c2ccc(Br)cc2)c1 (stereo not drawn) | 6.18% (active) | 11.5% | 37.8% | 23.9% | 14.5% | 16.6% | 39.9% | -59.3% (active) | 32% | 20.6% | 37% | 35% | 14% | 36.1% | 12.9% | 21.2% | 63.4% | 3.42% (active) | -24% (active) |
| COc1ccc(CCC2NCCc3c(Br)c4c(c(OC)c32)OCO4)cc1 (stereo not drawn) | 2.11% (active) | -4.42% (active) | 12.1% | 7.13% (active) |  | -17% (active) | -32.5% (active) | -27.5% (active) | 1.12% (active) | -16.9% (active) | 24.4% | 13.2% | 21.1% | 44% | 15.5% | 16.5% | 79% | 19.6% | 9.59% (active) |
| Cc1[nH]nc2ccc3nc(-c4cnn(CCO)c4)c4c(c3c12)CCCC4 | 31.3% | 31.9% | 74.4% |  | 40.4% | 31.7% | 34.8% | 25.1% | 75.6% | 21.1% | 27.2% | 32.3% | 21.5% | 21.1% | 21.4% | 4.55% (active) | -7.65% (active) | 28.7% | 34% |
| CCCCCCCCc1ccc(C(=O)Nc2ccc(C)cc2C(=O)O)cc1 | 109% | 106% | 67.5% | 75.4% | 66.6% | 87.1% | 87.8% | 89.9% |  | 94.8% | 77.5% | 89.5% | 76.3% | 103% | 69.4% | 85.4% | 109% | 53.9% | 75.3% |
